The structures appear in SMILES notation. Inconclusive results are not listed. Activity calls are given as the source filed them. Unless noted, how the calls were made is not given here.

Experiment [1] in a line: qHTS Assay for Identifying Gametocytocidal Compounds (AID 743244; active means well fitted curve in the direction sought with a large enough effect; an effect the other way counts as inactive or inconclusive; further: potency means the concentration at half of the fitted maximal effect;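 on max response: on the % scale 0 is the no-effect control and ±100 the full control effect; actives lower the fluorescent signal which means gametocytes are killed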). The following applies: P. falciparum 3D7 stage III-V gametocytes, alamarBlue, 72 h; max response: stronger effect = lower value. A digest of the protocol: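 P. falciparum 3D7 stage III–V gametocytes (20,000 cells/well) were exposed to compounds for 72 h at 37 °C, 5% CO2. AlamarBlue was then added for 24 h; decreased resorufin fluorescence (Ex 525/Em 598 nm) indicated loss of viability.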
(Quantitative high-throughput screening tests each substance at several concentrations.)

Experiment [2] in a line: qHTS profiling for inhibitors of Plasmodium falciparum (3D7) proliferation (AID 743322).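 Further: infected erythrocytes exposed to compound for 72 h before lysis; 100% = DMSO vehicle wells and 0% = 0.29 µM artemisinin.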 The following applies: P. falciparum 3D7 proliferation; at 28.7 µM (top of the series) unless noted. A digest of the protocol:
(§1)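 Parasite DNA was quantified by SYBR Green I fluorescence (ex 485, em 535 nm) after overnight lysis in saponin/Triton buffer at room temperature. Cultures at 0.3% parasitemia and 2.5% hematocrit were first exposed to compound for 72 h at 37 C; signals were normalised to artemisinin (0.29 uM) and vehicle wells.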

Experiment [3] in a line: qHTS profiling for inhibitors of Plasmodium falciparum (DD2) proliferation (AID 743323). The following applies: lower = more inhibition; at 28.7 µM (top of the series) unless noted. A digest of the protocol:
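SYBR Green fluorescence (ex 485, em 535 nm) of lysed cultures gives parasite DNA content; wells normalized to artemisinin (0.29 uM) and DMSO controls. Infected red cells: 0.3% parasitemia, 2.5% hematocrit, 72 h, 37 C.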

A short description of experiment [4]: qHTS profiling of the MIPE4 collection as inhibitors of Plasmodium falciparum (3D7) proliferation (AID 743344).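 Further: scaled between DMSO vehicle wells and 0.29 µM artemisinin as full inhibition.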 Conditions: P. falciparum 3D7 in erythrocytes, SYBR Green DNA fluorescence, 72 h; at 28.5 µM (top of the series). A digest of the protocol:
as §1

Experiment [5] can be described thus: qHTS profiling of the MIPE4 collection as inhibitors of Plasmodium falciparum (DD2) proliferation (AID 743345). The following applies: P. falciparum Dd2 in erythrocytes, SYBR Green DNA, 72 h; at 28.5 µM (top of the series) unless noted. Summed up: as §1
The nature of experiment [6]: qHTS profiling of the MIPE4 collection as inhibitors of Plasmodium falciparum (DD2) proliferation (Rep 2) (AID 743346). Conditions: P. falciparum Dd2 in erythrocytes, SYBR Green DNA, 72 h; at 28.5 µM (top of the series). A digest of the protocol:
as §1

Experiment [7] in a line: qHTS profiling of the MIPE4 collection as inhibitors of Plasmodium falciparum (HB3) proliferation (AID 743347).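 Further: plate controls were DMSO vehicle wells for no effect and artemisinin wells for full effect.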 Conditions: P. falciparum HB3 in erythrocytes, SYBR Green DNA, 72 h; at 28.5 µM (top of the series). A digest of the protocol: as §1
Experiment [8] in a line: Immunotoxin (HA22) sensitization/mitigation study. Vehicle arm (PBS) (AID 1159510). Further: potency means the concentration at half of the fitted maximal effect.
The nature of experiment [9]: Immunotoxin (SS1P) sensitization/mitigation study. Vehicle arm (DMEM) (AID 1159513). Further: potency means the concentration at half of the fitted maximal effect.
Experiment [10] can be described thus: High-throughput drug toxicity screening in the BPDCN cell line Gen2.2 (AID 1224824).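 Further: cells exposed to compounds for 48 h before reading.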 The following applies: Gen2.2 BPDCN cells; at 45.8 µM (top of the series). Summed up:
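Gen2.2 cells (500/well) in phenol red-free RPMI with 10% FBS were exposed to compounds for 48 h at 37 °C, 5% CO2. Viability was read by CellTiter-Glo luminescence and normalized to DMSO (100%) and 9.2 uM bortezomib (0%).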

Experiment [11] can be described thus: qHTS profiling for inhibitors of Plasmodium falciparum (HB3) proliferation (AID 743324; active means well fitted curve in the direction sought with a large enough effect; an effect the other way counts as inactive or inconclusive;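 further: 100% = DMSO vehicle wells and 0% = artemisinin-treated control wells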). Conditions: Plasmodium falciparum HB3 blood-stage proliferation; at 28.7 µM (top of the series) unless noted. Summed up:
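SYBR Green fluorescence (485 ex/535 em) of lysed cultures, incubated overnight at room temperature in the dark, quantifies parasite DNA. Infected erythrocytes at 0.3% parasitemia and 2.5% hematocrit were exposed 72 h; values normalized to DMSO and 0.29 uM artemisinin controls.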

Regarding `COc1ccc2c(c[n+](C)c3c4cc5c(cc4ccc23)OCO5)c1OC`, the figures for the Potency in experiment [1], in experiment [8] and in experiment [9] were 18.7 µM (active), 1.32 µM (active) and 8.33 µM (active), respectively. The compound also yielded a remaining parasite growth % (stronger effect = lower value) in [2] of 47.6%. The compound further showed an activity, percent of control in experiment [3] of 36.7%. Also, in experiment [4], the parasite growth, % of DMSO control was found to be 71.2%. This compound returned a parasite growth remaining, % of DMSO control (lower = more inhibition) in experiment [5] of 74.8%. For the same compound, in experiment [6], the parasite growth, % of control (lower = inhibition) was determined as 99%. Moreover, the growth, % of control in experiment [7] stood at 104%. In [10], this compound showed a cell viability, % of control (lower = more cytotoxic) of 7.65%.

As to `CN[C@@H](C)C(=O)N[C@H]1CCCC[C@H]2CC[C@@H](C(=O)N[C@@H](c3ccccc3)c3cn(CCCCc4ccc(CCCCn5cc([C@@H](NC(=O)[C@@H]6CC[C@@H]7CCCC[C@H](NC(=O)[C@H](C)NC)C(=O)N76)c6ccccc6)nn5)cc4)nn3)N2C1=O`, in experiment [1], the Potency is 2.64 µM (active). Moreover, the Potency result in [8] is “inactive”.

For the compound `COc1ccc2c(c1)CC[C@H]1[C@@H]2CC[C@]2(C)[C@@H](NCCCCCCN3C(=O)C=CC3=O)CC[C@H]12`, the Potency is 9.35 µM (active) in experiment [1], 20.9 µM (active) in experiment [8] and 20.9 µM (active) in experiment [9]. The same compound came in with a remaining parasite growth % (stronger effect = lower value) in experiment [2] of 86.3%. In experiment [3], this compound registered an activity, percent of control of 73.1%. The remaining proliferation (% of control), lower = more inhibition in [11] was found to be 50.7%. The same compound showed a parasite growth, % of DMSO control in experiment [4] of 62.7%. Besides, the parasite growth, % of control (lower = inhibition) in experiment [6] turned out to be 37.3%. This compound returned a growth, % of control in experiment [7] of 77.6%.

As for `O=C(Nc1cc(C(F)(F)F)cc(C(F)(F)F)c1)c1cc(Cl)ccc1O`, the figures for the Potency in experiment [1], in [8] and in experiment [9] were 7.43 µM (active), 0.166 µM (active) and 0.0662 µM (active), respectively.

In the case of `NC(=O)c1ccc(I)c([N+](=O)[O-])c1`, the Potency entry in experiment [9] was “inactive”.

As to `CC1CC(C)C(=O)C(C(O)CC2CC(=O)NC(=O)C2)C1` (stereo unspecified), the Potency in experiment [1] is 1.52 µM (active); in experiment [8] it was 0.054 µM (active); in experiment [9] it was 0.191 µM (active). The compound also displayed a remaining parasite growth % (stronger effect = lower value) in [2] of 0.131% [at 57.5 µM]. The activity, percent of control in [3] came to 0.244% [at 57.5 µM]. Besides, the remaining proliferation (% of control), lower = more inhibition in experiment [11] is -0.376% [at 57.5 µM].

Regarding `Clc1ccc(-c2nc3sccn3c2C=NOCc2ccc(Cl)c(Cl)c2)cc1`, the Potency entry in experiment [9] is “inactive”.

Regarding `Cc1cc(-c2nnc3n2CCCCC3)c(C)n1-c1ccc(F)cc1`, in experiment [9], the Potency was 0.332 µM (active).

In the case of `CO[C@H]1C=CC=C(C)C(=O)NC2=CC(=O)C(NCCN(C)C)=C(C[C@@H](C)C[C@H](OC)[C@@H](O)[C@@H](C)C=C(C)[C@@H]1OC(N)=O)C2=O`, the Potency in experiment [1] is 0.0469 µM (active); in experiment [8], 0.0059 µM (active); in experiment [9], 3.32 µM (active).

`CCCCN1CCC(CNC(=O)c2c3n(c4ccccc24)CCCO3)CC1` had a remaining parasite growth % (stronger effect = lower value) in experiment [2] of 91.7%. Moreover, in experiment [3], the activity, percent of control is 54.7%. In [11], the remaining proliferation (% of control), lower = more inhibition turned out to be 74.4%. Further, the parasite growth remaining, % of DMSO control (lower = more inhibition) in [5] is 56.2%. For the same compound, the growth, % of control in experiment [7] turned out to be 32.4%. Moreover, the Potency entry in experiment [8] and in experiment [9] was “inactive” throughout.

With `O=C(Nc1cc(Cl)cc2c1[nH]c1cnccc12)c1cccnc1`, the Potency in experiment [9] is 13.2 µM (active).

For `CN1CC[C@@H](c2c(O)cc(O)c3c(=O)cc(-c4ccccc4Cl)oc23)[C@@H](O)C1`, the max response in experiment [1] was 13.4% (inactive). The figures for the Potency in [8] and in experiment [9] were 0.0166 µM (active) and 0.0469 µM (active), respectively.

As to `Cc1ccccc1-n1c(Cn2cnc3c(N)ncnc32)nc2cccc(C)c2c1=O`, in [1], the max response is 15.4% (inactive). This compound came in with a remaining parasite growth % (stronger effect = lower value) in experiment [2] of 43.1%. The compound further had an activity, percent of control in experiment [3] of 37.6%. Also, the remaining proliferation (% of control), lower = more inhibition in experiment [11] was 24.9%. The compound further had a parasite growth, % of DMSO control in [4] of 5.28%. The parasite growth remaining, % of DMSO control (lower = more inhibition) in [5] was found to be 12.7%. Also, the growth, % of control in [7] was determined as 2.42%. Further, the Potency in [8] was 23.5 µM (active). In experiment [10], this compound yielded a cell viability, % of control (lower = more cytotoxic) of 68.3%.

For `COc1cc(N2CCC(N3CCN(C)CC3)CC2)ccc1Nc1ncc(Cl)c(Nc2ccccc2S(=O)(=O)C(C)C)n1`, the Potency in [9] was 5.26 µM (active).

As for `Cc1cc2c(cc1C1(c3ccc(C(=O)O)cn3)CC1)C(C)(C)CCC2(C)C`, the Potency entry in experiment [9] was “inactive”.

`Nc1nc(-c2nn(Cc3ccccc3F)c3ncccc23)nc(N)c1N1CCOCC1` displayed a remaining parasite growth % (stronger effect = lower value) in experiment [2] of 100%. In addition, in experiment [3], the activity, percent of control is 94.1%. The remaining proliferation (% of control), lower = more inhibition in experiment [11] is 67.6%. The same compound came in with a parasite growth remaining, % of DMSO control (lower = more inhibition) in experiment [5] of 91.1%. The parasite growth, % of control (lower = inhibition) in experiment [6] worked out at 60.8%. In experiment [7], this compound displayed a growth, % of control of 51.5%. The Potency entry in experiment [8] and in experiment [9] was “inactive” each time.

`Cn1cncc1[C@@](N)(c1ccc(Cl)cc1)c1ccc2c(c1)c(-c1cccc(Cl)c1)cc(=O)n2C` showed a parasite growth remaining, % of DMSO control (lower = more inhibition) in experiment [5] of 33.3%. In addition, the Potency in experiment [8] is 11.8 µM (active); in experiment [9], 20.9 µM (active).

Take `O=C(Oc1ccc([N+](=O)[O-])cc1)N1CCC(C(O)(c2ccc3c(c2)OCO3)c2ccc3c(c2)OCO3)CC1`: in [1], the max response was -4.93% (inactive). In addition, the remaining parasite growth % (stronger effect = lower value) in [2] was 26.6%. The activity, percent of control in experiment [3] came out at 90.2%. Besides, in experiment [11], the remaining proliferation (% of control), lower = more inhibition turned out to be 75.8%. Besides, the parasite growth, % of DMSO control in [4] was determined as 63%. Moreover, in [5], the parasite growth remaining, % of DMSO control (lower = more inhibition) was 78.9%. The parasite growth, % of control (lower = inhibition) in experiment [6] amounted to 33.6%. This compound returned a growth, % of control in [7] of 77.1%. Moreover, in [8], the Potency is 5.26 µM (active). Moreover, in experiment [9], the Potency entry is “inactive”. Moreover, the cell viability, % of control (lower = more cytotoxic) in experiment [10] is 40.5%.

For `CC(C)(C)c1[nH]cnc1C=c1[nH]c(=O)c(=Cc2ccccc2)[nH]c1=O`, the remaining parasite growth % (stronger effect = lower value) in experiment [2] was found to be 58.1%. Besides, in experiment [3], the activity, percent of control stood at 49.6%. Further, in experiment [11], the remaining proliferation (% of control), lower = more inhibition was found to be 37.2%. In [5], this compound came in with a parasite growth remaining, % of DMSO control (lower = more inhibition) of 41.8% [at 57.5 µM]. Besides, the results for the Potency in experiment [8] and in experiment [9] were 0.0074 µM (active) and 0.0118 µM (active), respectively.

Source of the values: PubChem BioAssay (NCATS).
